Measurements from PubChem BioAssay.
Values without a mark were called inactive. Active and inactive are the calls of the source.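 How the source made its calls, unless noted: active means GFP response above 150% of the DMSO level; inconclusive means fewer than 70 events counted for a yeast strain; inactive means the rest.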

Tests used:
[1] = AGP1-GFP expression modulators, hit retest, confirmation, cell-based, flow cytometry, S. cerevisiae, cherry picks (AID 2273);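 further: median GFP channel fluorescence over the whole cell population gate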; conditions: S. cerevisiae AGP1-GFP strain, 3 h, at 10 µM
[2] = target: Integrin beta-1 (Homo sapiens) + Integrin alpha-4 (Homo sapiens) (UniProt P13612+P05556); experiment: inhibition of HUTS-21 binding to VLA-4, pilot screen, VLA-4 allosteric modulator project, U937 cells, HUTS-21 mAb, flow cytometry, validation set (AID 2674;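 active means inhibition above 50%, about 3 SD of the validation set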;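 further: antibody binding induced by the VLA-4 ligand LDV present at three times its Kd; 0% = LDV ligand with antibody and no compound and 100% = antibody without LDV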); conditions: HUTS-21 LIBS mAb binding, at 6.7 µM, stronger effect = higher value, binding induced by LDV ligand
Chain of Integrin beta-1 (Homo sapiens) + Integrin alpha-4 (Homo sapiens) (P05556 whole entry, looked up): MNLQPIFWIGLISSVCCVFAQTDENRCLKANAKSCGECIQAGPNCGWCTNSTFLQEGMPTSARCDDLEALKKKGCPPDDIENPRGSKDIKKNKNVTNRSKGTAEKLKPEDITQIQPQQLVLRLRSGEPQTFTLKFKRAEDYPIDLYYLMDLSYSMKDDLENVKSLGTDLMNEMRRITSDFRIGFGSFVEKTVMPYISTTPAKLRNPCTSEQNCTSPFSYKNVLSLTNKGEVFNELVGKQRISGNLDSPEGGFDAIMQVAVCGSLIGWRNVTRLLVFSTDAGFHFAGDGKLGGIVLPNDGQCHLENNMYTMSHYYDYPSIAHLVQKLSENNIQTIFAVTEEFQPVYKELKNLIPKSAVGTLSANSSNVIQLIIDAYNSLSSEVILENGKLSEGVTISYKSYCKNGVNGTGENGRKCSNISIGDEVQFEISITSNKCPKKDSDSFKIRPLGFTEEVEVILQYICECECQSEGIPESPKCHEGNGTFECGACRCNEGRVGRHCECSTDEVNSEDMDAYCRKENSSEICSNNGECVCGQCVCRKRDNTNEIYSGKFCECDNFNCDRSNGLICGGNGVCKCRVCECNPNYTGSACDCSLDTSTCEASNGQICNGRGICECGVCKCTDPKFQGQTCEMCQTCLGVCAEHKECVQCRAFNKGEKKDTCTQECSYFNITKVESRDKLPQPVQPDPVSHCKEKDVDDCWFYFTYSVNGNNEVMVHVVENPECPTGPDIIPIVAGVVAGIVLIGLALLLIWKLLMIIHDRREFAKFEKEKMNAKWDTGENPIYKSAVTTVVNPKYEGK
Chain of Integrin beta-1 (Homo sapiens) + Integrin alpha-4 (Homo sapiens) (P13612 whole entry, looked up): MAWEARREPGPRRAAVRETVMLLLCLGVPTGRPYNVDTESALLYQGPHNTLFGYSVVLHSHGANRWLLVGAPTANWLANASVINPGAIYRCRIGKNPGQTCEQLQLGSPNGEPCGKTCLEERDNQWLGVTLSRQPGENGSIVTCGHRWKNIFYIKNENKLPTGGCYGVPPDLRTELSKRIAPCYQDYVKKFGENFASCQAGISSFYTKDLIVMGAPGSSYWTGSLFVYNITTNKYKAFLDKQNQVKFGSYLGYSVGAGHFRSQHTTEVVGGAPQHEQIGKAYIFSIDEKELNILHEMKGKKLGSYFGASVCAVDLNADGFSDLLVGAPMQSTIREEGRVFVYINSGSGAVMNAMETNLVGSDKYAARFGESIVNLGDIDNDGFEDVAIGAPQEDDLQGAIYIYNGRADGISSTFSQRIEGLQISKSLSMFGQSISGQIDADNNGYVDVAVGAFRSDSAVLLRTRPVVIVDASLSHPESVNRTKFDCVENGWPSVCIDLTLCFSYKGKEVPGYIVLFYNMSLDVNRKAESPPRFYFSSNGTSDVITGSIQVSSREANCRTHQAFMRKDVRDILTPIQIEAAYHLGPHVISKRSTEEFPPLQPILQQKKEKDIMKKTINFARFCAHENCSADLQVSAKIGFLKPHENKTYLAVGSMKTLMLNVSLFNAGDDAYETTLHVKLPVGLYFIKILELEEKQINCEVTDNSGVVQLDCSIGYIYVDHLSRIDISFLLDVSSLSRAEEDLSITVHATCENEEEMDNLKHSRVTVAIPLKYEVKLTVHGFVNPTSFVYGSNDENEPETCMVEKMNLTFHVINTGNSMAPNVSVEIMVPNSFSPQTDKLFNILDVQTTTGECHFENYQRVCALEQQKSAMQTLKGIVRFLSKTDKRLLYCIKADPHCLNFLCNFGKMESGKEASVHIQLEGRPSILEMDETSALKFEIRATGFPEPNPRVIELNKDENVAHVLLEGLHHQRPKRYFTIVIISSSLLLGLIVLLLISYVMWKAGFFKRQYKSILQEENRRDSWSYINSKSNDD

[3] = superoxide lowering in aged yeast cells, pilot screen, validation compound set (AID 2706;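 active means superoxide response below 65% of plate, a cut near 3 SD across the whole screen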;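 further: yeast exposed to compound for one week at 30 degrees C before staining; 100% = mean of all compound wells on the same plate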); conditions: S. cerevisiae aging, superoxide DHE fluorescence; at 10 µM; stronger effect = lower value
[4] = target: Beta-adrenergic receptor kinase 1 (Homo sapiens) (UniProt P25098); experiment: GRK2 binders displacing RNA aptamer, biochemical, validation, human GRK2, bead flow cytometry (AID 488806;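 active means aptamer binding inhibition above 30%, about 3 SD of noise from non-fluorescent compounds; inactive means inhibition at or below 30%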); conditions: bead-bound GRK2, FAM-aptamer displacement, at 10 µM, stronger effect = higher value
Chain of Beta-adrenergic receptor kinase 1 (Homo sapiens) (P25098 whole entry, looked up): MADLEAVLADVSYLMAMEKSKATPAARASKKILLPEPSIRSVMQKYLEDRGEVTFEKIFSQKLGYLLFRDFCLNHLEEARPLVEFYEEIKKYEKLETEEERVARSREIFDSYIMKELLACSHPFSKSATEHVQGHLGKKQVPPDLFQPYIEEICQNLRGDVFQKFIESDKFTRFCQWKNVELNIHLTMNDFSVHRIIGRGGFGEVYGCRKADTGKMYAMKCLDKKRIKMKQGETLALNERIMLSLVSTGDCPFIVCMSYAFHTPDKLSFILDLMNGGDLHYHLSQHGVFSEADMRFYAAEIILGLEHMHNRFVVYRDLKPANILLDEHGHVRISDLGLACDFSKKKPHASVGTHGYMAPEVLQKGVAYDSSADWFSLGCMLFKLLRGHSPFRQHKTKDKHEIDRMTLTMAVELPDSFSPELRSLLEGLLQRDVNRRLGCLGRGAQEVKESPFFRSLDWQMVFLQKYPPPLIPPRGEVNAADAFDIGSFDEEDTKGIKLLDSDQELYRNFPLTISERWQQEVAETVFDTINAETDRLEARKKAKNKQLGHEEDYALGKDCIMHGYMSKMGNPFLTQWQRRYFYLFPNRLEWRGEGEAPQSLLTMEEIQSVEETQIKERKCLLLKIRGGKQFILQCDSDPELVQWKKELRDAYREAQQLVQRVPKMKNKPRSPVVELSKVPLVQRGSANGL

[5] = target: Beta-2 adrenergic receptor (Homo sapiens) (UniProt P07550); experiment: beta2AR agonists driving receptor internalization, pilot screen, cell-based, FAP fluorogen, flow cytometry, validation set (AID 504459;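 active means percent response above 42, roughly 3 SD of non-fluorescent test compounds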;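 further: agonist-driven loss of surface beta2AR via internalization measured by FAP dye flow cytometry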); conditions: Am2.2-beta2AR cells, FAP surface receptor flow cytometry; at 10 µM; stronger effect = higher value
Chain of Beta-2 adrenergic receptor (Homo sapiens) (P07550 whole entry, looked up): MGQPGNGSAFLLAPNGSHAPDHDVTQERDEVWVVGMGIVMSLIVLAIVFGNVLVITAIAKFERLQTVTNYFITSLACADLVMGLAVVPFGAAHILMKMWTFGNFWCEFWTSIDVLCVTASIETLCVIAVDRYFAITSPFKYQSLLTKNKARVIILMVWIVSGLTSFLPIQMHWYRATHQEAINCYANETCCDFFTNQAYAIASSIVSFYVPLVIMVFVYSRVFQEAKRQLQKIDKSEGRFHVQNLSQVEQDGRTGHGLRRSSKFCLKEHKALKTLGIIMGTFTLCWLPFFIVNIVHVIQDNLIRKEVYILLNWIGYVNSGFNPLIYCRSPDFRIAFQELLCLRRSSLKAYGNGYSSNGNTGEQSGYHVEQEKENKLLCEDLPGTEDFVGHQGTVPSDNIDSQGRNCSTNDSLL

[6] = target: AP-2 complex subunit beta (Homo sapiens) (UniProt P63010); experiment: inhibitors of arrestin peptide binding to AP2, pilot screen, biochemical, validation set, GST-AP2 beads, flow cytometry (AID 504541;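 active means inhibition above 54%, about 3 SD of non-fluorescent compounds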;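 further: AP2 carries R879A mutation and is captured from E. coli lysate; bead-bound FITC arrestin peptide fluorescence measuring arrestin peptide binding to AP2; 0% = DMSO wells and 100% = excess unlabeled arrestin peptide control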); conditions: FITC arrestin peptide, at 10 µM, stronger effect = higher value, AP2 beta2 appendage fragment, R879A mutant
Chain of AP-2 complex subunit beta (Homo sapiens) (P63010 whole entry, looked up, the tested form may be a part, one chain of several): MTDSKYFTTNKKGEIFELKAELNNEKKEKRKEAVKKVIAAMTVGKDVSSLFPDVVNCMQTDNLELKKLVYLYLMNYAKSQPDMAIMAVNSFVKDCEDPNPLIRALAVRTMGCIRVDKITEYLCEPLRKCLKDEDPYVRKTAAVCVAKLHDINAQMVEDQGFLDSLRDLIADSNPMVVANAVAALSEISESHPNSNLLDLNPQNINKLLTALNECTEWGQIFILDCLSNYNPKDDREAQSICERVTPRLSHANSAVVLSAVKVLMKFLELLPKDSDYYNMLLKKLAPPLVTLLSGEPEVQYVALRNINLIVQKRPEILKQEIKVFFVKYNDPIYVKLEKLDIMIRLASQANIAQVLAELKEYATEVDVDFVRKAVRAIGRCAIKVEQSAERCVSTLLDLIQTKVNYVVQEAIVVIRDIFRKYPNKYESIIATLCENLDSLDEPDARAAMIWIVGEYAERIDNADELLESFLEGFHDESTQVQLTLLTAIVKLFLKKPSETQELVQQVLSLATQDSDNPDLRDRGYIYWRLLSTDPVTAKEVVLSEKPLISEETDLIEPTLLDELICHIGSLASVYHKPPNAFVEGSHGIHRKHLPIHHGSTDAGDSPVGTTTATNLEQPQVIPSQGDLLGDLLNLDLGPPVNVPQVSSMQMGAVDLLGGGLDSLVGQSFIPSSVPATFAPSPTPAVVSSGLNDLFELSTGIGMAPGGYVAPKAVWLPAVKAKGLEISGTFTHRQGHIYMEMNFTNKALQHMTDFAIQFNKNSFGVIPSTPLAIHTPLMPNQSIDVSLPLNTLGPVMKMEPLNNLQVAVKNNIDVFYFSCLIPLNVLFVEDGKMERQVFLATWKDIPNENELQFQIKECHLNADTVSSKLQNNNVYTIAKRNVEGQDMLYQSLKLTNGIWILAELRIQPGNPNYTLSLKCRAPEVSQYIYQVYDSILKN

[7] = yeast V-ATPase proton transport modulators, S. cerevisiae, pHLuorin, HTS validation (AID 504600; in the data active means response above about 15%;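 further: plate controls were DMSO for no effect and reference compound for full effect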); conditions: S. cerevisiae pHLuorin cytosolic pH, at 10 µM, stronger effect = higher value
[8] = tested on: anti-desmoglein-3 scFv antibody binding to human DSG3; experiment: inhibitors of anti-DSG3 scFv binding to DSG3, pilot screen, biochemical, validation compound set, bead-based, flow cytometry (AID 588368;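 active means binding below the plate cutoff, the plate median minus 3 SD, with a reading above zero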;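 further: signal is the median channel fluorescence of bead-bound GFP antibody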); conditions: Protein G beads, DSG3-Fc, scFv-GFP binding, at 10 µM, stronger effect = lower value
[9] = inhibitors of fungal efflux pumps CDR1, CDR2, MDR1, pilot screen, validation compound set, multiplex, phenotypic (AID 588506;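 active means efflux inhibition above 0.42, the validation set average plus 4 SD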;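 further: Nile Red retained in cells so higher fluorescence means more efflux inhibition; 0 = negative control wells and 1 = enniatin B 25 µM full block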); conditions: S. cerevisiae pump-expressing triplex, Nile Red efflux flow cytometry; at 10 µM; stronger effect = higher value; the pumps come from Candida albicans
[10] = target: ATP-binding cassette sub-family B member 6 (Homo sapiens) (UniProt Q9NP58); experiment: ABCB6 transporter inhibitors, pilot screen, K562-ABCB6 cells, flow cytometry, validation set (AID 588550;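 active means inhibition above the screen-wide mean plus 3 SD, about 51%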;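 further: 0% = DMSO wells and 100% = benzethonium chloride 70 µM positive control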); conditions: K562-ABCB6 porphyrin accumulation, 1 h, at 10 µM, stronger effect = higher value
Chain of ATP-binding cassette sub-family B member 6 (Homo sapiens) (Q9NP58 whole entry, looked up): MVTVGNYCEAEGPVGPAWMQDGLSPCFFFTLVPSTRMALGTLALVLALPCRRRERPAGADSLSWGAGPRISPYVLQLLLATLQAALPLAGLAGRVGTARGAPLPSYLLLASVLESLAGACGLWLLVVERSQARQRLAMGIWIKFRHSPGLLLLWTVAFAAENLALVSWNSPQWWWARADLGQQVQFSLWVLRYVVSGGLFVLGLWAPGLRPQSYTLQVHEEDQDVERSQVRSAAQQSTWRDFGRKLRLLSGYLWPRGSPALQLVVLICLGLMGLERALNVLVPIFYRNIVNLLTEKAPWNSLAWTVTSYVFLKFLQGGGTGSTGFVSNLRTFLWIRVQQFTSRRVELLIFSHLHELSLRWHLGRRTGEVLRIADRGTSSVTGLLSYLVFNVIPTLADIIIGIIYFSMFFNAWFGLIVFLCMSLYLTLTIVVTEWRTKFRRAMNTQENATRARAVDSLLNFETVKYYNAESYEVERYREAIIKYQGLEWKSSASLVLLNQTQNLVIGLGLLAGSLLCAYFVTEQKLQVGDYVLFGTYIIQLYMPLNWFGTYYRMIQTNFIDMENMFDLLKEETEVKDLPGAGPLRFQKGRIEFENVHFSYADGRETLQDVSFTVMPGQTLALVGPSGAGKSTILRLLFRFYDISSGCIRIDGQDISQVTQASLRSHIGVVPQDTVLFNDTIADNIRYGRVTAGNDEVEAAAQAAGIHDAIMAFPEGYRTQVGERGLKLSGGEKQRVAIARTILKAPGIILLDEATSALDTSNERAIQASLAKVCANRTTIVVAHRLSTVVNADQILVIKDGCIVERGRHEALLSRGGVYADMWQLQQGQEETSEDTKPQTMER

[11] = promoters of myeloid differentiation in arrested cells, primary screen, cell-based, GFP/MAC1 double positive, flow cytometry, validation set (AID 588685;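 active means differentiation response of at least 50%, scaled between solvent and reference control, from cells with both markers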;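 further: compound exposure lasts four days before antibody staining and flow analysis; 0% = DMSO wells and 100% = 5 µM fulvestrant positive control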); conditions: ER-HoxA9 marrow cells, stronger effect = higher value, normalized: vehicle 0, fulvestrant 100

SMILES | GFP response, % of DMSO [1] | inhibition [2] | superoxide response (% of plate) [3] | aptamer binding inhibition [4] | response [5] | inhibition [6] | response [7] | binding (% of control) [8] | efflux inhibition (fraction of control) [9] | inhibition [10] | differentiation response [11]
O=C(NCCN1CCN(c2ccccc2)CC1)c1cccc(Br)c1 | 100% | 17.1% | 104% | 0% | -3.55% | 13.8% | -7.18% | 103% | 0.05 | 6% | 11.5%
COc1ccc(-c2[nH]ncc2CN(CCO)Cc2cccs2)c(F)c1 | 97.2% | 5.61% | 92.5% | 5% | -21% | 53.1% | -4.99% | 99.8% | 0.08 | -5% | -0.18%
CC(=O)Nc1ccc(S(=O)(=O)c2ccc(N)cc2)cc1 | 105% | 17.1% | 110% | 0% | -3.74% | -5.82% | -1.44% | 101% | 0.05 | 8% | 9.01%
Cc1ccc(OCCCCn2ccnc2C)c(C)c1 | 101% | 30.4% | 98.5% | 3% | -16% | -1.94% | 3.03% | 106% | -0.13 | 10% | 5.85%
C[C@]12CC[C@@H]3c4ccc(O)cc4C(=O)C[C@H]3[C@@H]1CC[C@@H]2O | 97.2% | -0.33% | 104% | 1% | -10.5% | 44.1% | -4.63% | 91.9% | 0.37 | 0% | 0.82%
O=c1cc(-c2ccccc2)oc2cc(OCc3ccccc3)cc(O)c12 | 98.9% | -16.8% | 88.6% | 0% | -12.6% | 30.1% | -0.61% | 100% | 0.59 (active) | 0% | 5.73%
CC(=O)[C@H]1CC[C@H]2[C@@H]3CCC4=CC(=O)CC[C@]4(C)[C@H]3CC[C@]12C | 96% | 21.7% | 136% | 5% | -14.3% | -3.41% | 5.39% | 99.6% | 0.275 | 0% | -1.65%
O=C1ON=C(c2ccc(Cl)cc2)/C1=C/c1ccc(O)cc1 | 95.4% | 14.6% | 93.4% | 4% | 33.5% | -8.88% | -1.63% | 101% | -0.06 | 2% | -8.8%
CC(=O)[C@@]1(O)CC[C@H]2[C@@H]3C[C@H](C)C4=CC(=O)CC[C@]4(C)[C@H]3CC[C@@]21C | 93.3% | 11.3% | 97% | 4% | 4.79% | -6.18% | 1.54% | 102% | -0.46 | 13% | -9.01%
CC(NCCc1ccc(O)cc1)C(O)c1ccc(O)cc1 (stereo not drawn) | 101% | -13.9% | 96.5% | 2% | 0.53% | 5.41% | -1.74% | 103% | -0.31 | 10% | -8.19%
COc1cccc(/C=C/C(=O)c2c(O)cc(C)oc2=O)c1O | 94.1% | -3.16% | 80.7% | 3% | 17.4% | 10.4% | 2.77% | 104% | 0.19 | -4% | 5.6%
Nc1[nH]c(=O)ncc1F | 78.5% | 10% | 67.3% | 0% | – | 27% | -5.4% | 108% | 0.33 | 1% | 7.87%
CC(=O)Nc1ccccc1O | 98.7% | 6.46% | 87.6% | 6% | 2.64% | 0.05% | 0.98% | 101% | -0.28 | 8% | 3.28%
CCOc1cc(C=O)ccc1OCCSc1ccc(C)cc1 | 94.9% | 9.13% | 108% | 4% | 5.33% | -9.69% | 5.17% | 98.9% | 0.08 | 5% | -16.8%
N=c1nc(N2CCCCC2)cc(N)n1O | 98.9% | 16.2% | 89.4% | 2% | -8.64% | 33.9% | -5.96% | 98.5% | 0.37 | 115% (active) | 8.19%
CN/C(=C/[N+](=O)[O-])NCCSCc1ccc(CN(C)C)o1 | 99.3% | -0.33% | 89.5% | -20% | 2.38% | -0.41% | -2.01% | 104% | -0.42 | 14% | -3.28%
CC(=O)O[C@]1(C(C)=O)CC[C@H]2[C@@H]3C[C@H](C)C4=CC(=O)CC[C@]4(C)[C@H]3CC[C@@]21C | 97.1% | -3.57% | – | -1% | 3.07% | -9.79% | -0.42% | 100% | 0.08 | 20% | 10%
COc1cc2c(cc1OC)C(c1ccccc1)=NCC2 | 98.3% | 2.58% | 93.7% | 3% | 2.38% | 6.17% | -0.17% | 99% | 0.34 | 6% | 1.64%
Cc1ccc2[nH]c3c(c2c1)CCNC3=O | 95% | 7.22% | 95% | -2% | – | -5.6% | -10.4% | 100% | -0.2 | 7% | -6.66%
COc1cc(/C=C/C(=O)CC(=O)/C=C/c2ccc(O)c(OC)c2)ccc1O | 98.7% | – | – | 6% | -195% | 14.9% | -4.77% | 129% | 0.24 | -398% | 18.8%
CC(=O)[C@H]1CC[C@H]2[C@@H]3CCC4=CC(=O)CC[C@]4(C)[C@H]3[C@H](O)C[C@]12C | 100% | -20.7% | 109% | 3% | 0.15% | 16.3% | -2.3% | 97.4% | 0.12 | 2% | 4.09%
O=c1[nH]cc(F)c(=O)[nH]1 | 90% | -45% | 100% | -3% | -17.5% | -8.2% | 1.44% | 104% | -0.06 | 9% | -5.73%
CC(=O)CSc1ncnc2c1cnn2-c1ccccc1 | 92.6% | 10.3% | 85.6% | 1% | 6.9% | 14.5% | -1.56% | 105% | 0.09 | 7% | 6.55%
